Here are results for 32 compounds from the supplement of paper PMC11624193, “Coupling cellular drug-target engagement to downstream pharmacology with CeTEAM” (Nature Communications, 2024).

Structures can show the parent of a compound that is named as a salt. Values without a mark were called inactive.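 Rule for the calls: active = log2 fold change beyond 2 SD from the library mean after excluding viability outliers; inactive = within 2 SD.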

Chain of PARP1 L713F-nLuc biosensor (HCT116) (P09874 whole entry L713F, looked up): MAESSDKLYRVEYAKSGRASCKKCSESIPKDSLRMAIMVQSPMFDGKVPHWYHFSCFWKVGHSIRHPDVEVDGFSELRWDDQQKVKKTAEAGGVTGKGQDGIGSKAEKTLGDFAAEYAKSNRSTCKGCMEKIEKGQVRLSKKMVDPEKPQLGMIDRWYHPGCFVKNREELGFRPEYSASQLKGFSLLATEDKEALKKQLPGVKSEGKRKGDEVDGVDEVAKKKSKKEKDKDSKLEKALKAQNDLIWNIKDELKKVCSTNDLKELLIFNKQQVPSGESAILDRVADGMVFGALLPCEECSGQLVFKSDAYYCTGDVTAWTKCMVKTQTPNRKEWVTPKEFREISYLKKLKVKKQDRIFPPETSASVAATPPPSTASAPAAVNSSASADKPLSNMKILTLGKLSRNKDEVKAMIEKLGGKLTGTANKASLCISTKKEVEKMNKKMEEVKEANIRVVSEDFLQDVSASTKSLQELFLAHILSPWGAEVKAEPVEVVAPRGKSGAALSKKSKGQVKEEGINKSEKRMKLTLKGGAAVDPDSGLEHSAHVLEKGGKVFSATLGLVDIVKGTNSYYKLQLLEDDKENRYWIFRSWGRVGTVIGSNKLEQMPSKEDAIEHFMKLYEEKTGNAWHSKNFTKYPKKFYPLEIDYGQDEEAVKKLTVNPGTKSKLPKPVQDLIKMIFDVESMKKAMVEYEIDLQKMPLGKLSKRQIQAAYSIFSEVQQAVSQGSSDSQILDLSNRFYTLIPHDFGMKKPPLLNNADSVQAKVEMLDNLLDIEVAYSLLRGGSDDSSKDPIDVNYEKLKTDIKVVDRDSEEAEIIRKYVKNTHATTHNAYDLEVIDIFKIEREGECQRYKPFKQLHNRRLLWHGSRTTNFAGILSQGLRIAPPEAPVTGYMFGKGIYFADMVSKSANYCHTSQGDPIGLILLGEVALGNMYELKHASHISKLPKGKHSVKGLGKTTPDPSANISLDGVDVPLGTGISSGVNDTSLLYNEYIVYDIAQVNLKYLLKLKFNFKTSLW

The assay concerns the target PARP1 L713F-nLuc biosensor (HCT116) (UniProt P09874). The assay is described as follows: PARP1 L713F-nLuc/akaLuc ratio relative to DMSO control (biosensor stabilization) (fold change); higher = more PARP1 biosensor stabilization (target engagement / stabilizer), active = hit call of the paper. Conditions: stock concentration (mM; final µM = stock mM x 1): 10; 24 h.
With `C[C@H]1CCCN1Cc1nc2cc(NC(=O)c3ccc4c(cnn4C)c3)ccc2[nH]1`, the “PARP1 L713F-nLuc/akaLuc ratio” value was 0.788.
`Cc1c(CN2CCC(Nc3ncnc4sc(CC(F)(F)F)cc34)CC2)ccc2c1cc(C#N)n2Cc1cn[nH]c1`: the “PARP1 L713F-nLuc/akaLuc ratio” value was 0.806.
Take `Cc1cn(CCN2CCN(c3ccccc3-c3cc(C#N)cc(C(=O)NCCCN4CCCC4)c3)CC2)c2ccccc12`: the “PARP1 L713F-nLuc/akaLuc ratio” value was 0.612.
In the case of `COc1cc2ncnc(Oc3cccc(NC(=O)Nc4cc(C(C)(C)C(F)(F)F)on4)c3)c2cc1OC`, the “PARP1 L713F-nLuc/akaLuc ratio” value is 1.02.
To `CNCc1ccc(-c2[nH]c3cc(F)cc4c3c2CCNC4=O)cc1` [Rucaparib (Camsylate)] belongs 6.55 (active); to `O=C(NCCCNC(=O)Nc1cccc(C2=NCCN2)c1)Nc1cccc(C2=NCCN2)c1` [p32 Inhibitor M36], 1.09; to `O=C1NC(=O)[C@@H](c2cn3c4c(cccc24)CCC3)[C@@H]1c1c[nH]c2ccccc12` [Tivantinib (ARQ 197)], 0.773.
With `Nc1nc(=S)c2[nH]cnc2[nH]1` [6-Thioguanine], the “PARP1 L713F-nLuc/akaLuc ratio” value is 1.43.
The figure for `COc1ccc(/C=C/C(=O)NO)c(-c2ccc(-c3ccccc3)cc2)c1` is 0.65.
To `Nc1nc(=O)n([C@H]2C[C@H](O)[C@@H](CO)O2)cc1F` [5-Fluoro-2'-deoxycytidine] belongs 0.559.
To `Cc1cc(Cl)ccc1OCCCC(=O)NO` [Droxinostat] belongs 2.78 (active).
As for `O=C(O)CNC(=O)C1=C(O)CCN(Cc2ccc(Oc3ccc(Cl)cc3)nc2)C1=O`, the “PARP1 L713F-nLuc/akaLuc ratio” value is 1.22.
On to `Cc1cc(C)nc(SCC(=O)Nc2ncc(Cc3cccc4ccccc34)s2)n1`, for which the “PARP1 L713F-nLuc/akaLuc ratio” value is 0.926.
To `N=C(NOCC(O)CN1CCCCC1)c1cccnc1` (configuration not stated) belongs 0.933.
To `O=C1CCc2ccccc2O1` [Dihydrocoumarin] belongs 0.769; to `Cn1ncc(Cl)c1-c1cc(C(=O)N[C@H](CN)Cc2cccc(F)c2)sc1Cl` [Afuresertib], 1.63; to `N[C@H]1C[C@@H]1c1ccc(-c2cccc(O)c2)cc1`, 0.692.
On to `c1cc(-c2cnn3cc(-c4ccc(OCCN5CCCCC5)cc4)cnc23)ccn1` [Dorsomorphin (dihydrochloride)], for which the “PARP1 L713F-nLuc/akaLuc ratio” value was 1.8.
For `COCCCc1sc(-c2ccccc2)nc1C(=O)Nc1ccccc1-c1nc2cc(CN3CCCC3)cnc2s1` [Sirtuin modulator 1], the “PARP1 L713F-nLuc/akaLuc ratio” value was 0.737.
Turning to `COc1ccc(C(NC(=O)c2cnc(-c3cccnn3)[nH]c2=O)c2ccc(OC)cc2)cc1`, the “PARP1 L713F-nLuc/akaLuc ratio” value was 0.884.
The figure for `C=CC(=O)N1CCC(Oc2cc3c(Nc4ccc(Cl)c(Cl)c4F)ncnc3cc2OC)CC1` [Poziotinib (HM781-36B)] is 1.28; for `c1cc(-c2cnn3cc(-c4ccc(OCCN5CCCCC5)cc4)cnc23)ccn1` [Dorsomorphin] it is 1.11; for `COc1ccc(C2CC(c3ccccc3)=NN2c2ccc(S(N)(=O)=O)cc2)cc1` (configuration not stated) it is 1.29.
To `CCOc1cccc2c1N[C@@H](c1ccc(C(=O)O)cc1)[C@H]1CC=C[C@@H]21` [LIN28 inhibitor LI71] belongs 0.616.
To `COc1cc([C@@H]2c3cc4c(cc3[C@@H](O[C@@H]3O[C@@H]5CO[C@@H](C)O[C@H]5[C@H](O)[C@H]3O)[C@H]3COC(=O)[C@H]23)OCO4)cc(OC)c1O` [Etoposide] belongs 0.601; to `Cc1nc(C(=O)NCC(=O)O)c(O)c2ccc(Oc3ccccc3)cc12` [Roxadustat], 1.02.
`CNC(=O)c1nnc(NC(=O)C2CC2)cc1Nc1cccc(-c2ncn(C)n2)c1OC` [Deucravacitinib]: the “PARP1 L713F-nLuc/akaLuc ratio” value is 0.748.
As for `CC[C@H](C)C(=O)O[C@H]1C[C@H](O)C=C2C=C[C@H](C)[C@H](CC[C@@H](O)C[C@@H](O)CC(=O)O)[C@H]21` [Pravastatin sodium], the “PARP1 L713F-nLuc/akaLuc ratio” value was 0.829.
To `CCCS(=O)(=O)Nc1ccc(F)c(C(=O)c2c[nH]c3ncc(-c4ccc(Cl)cc4)cc23)c1F` [Vemurafenib (PLX4032, RG7204)] belongs 0.608; to `COc1ccc(S(=O)(=O)Nc2cccnc2Nc2ccc(O)cc2)cc1`, 1.28.
`NC(=O)c1cccnc1` [Nicotinamide]: the “PARP1 L713F-nLuc/akaLuc ratio” value was 0.942.
The figure for `COc1ccc2cc3[n+](cc2c1OC)CCc1cc(O)c(O)cc1-3` [Demethyleneberberine] is 1.47.
